Assay [1] is described as follows: High-throughput drug toxicity screening in the BPDCN cell line Gen2.2 (AID 1224824; call rule not given here;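 also: cells exposed to compounds for 48 h before reading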). The following applies: Gen2.2 BPDCN cells; at 45.8 µM (top of the series) unless noted. The method, boiled down: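 Gen2.2 cells, 500 per well in phenol red-free RPMI with 10% FBS, exposed to compounds 48 h at 37 C, 5% CO2; viability by CellTiter-Glo luminescence. Percent activity scaled to DMSO (100%) and 9.2 uM bortezomib final (0%).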

Assay [2] in a line: High-throughput drug toxicity screening in the BPDCN cell line Cal-1 (AID 1224825; call rule not given here). The following applies: Cal-1 BPDCN cell viability, qHTS; at 45.8 µM (top of the series) unless noted. Summed up:
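Cal-1 cells, 500 per well in phenol-red-free RPMI with 10% FBS, exposed to compounds for 48 hours at 37C, 5% CO2. Viability read by CellTiter-Glo luminescence; percent activity normalized to DMSO (100%) and 9.2 uM bortezomib final (0%).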
A general note: In qHTS, concentration-response curves come from the screen itself.

A short description of assay [3]: qHTS assay for measurement of the activity of small molecule inhibitors on Zika virus induced Caspase-3 activity in human iPSC derived neural progenitor cells (hNPCs) (AID 1224857). Also: % of control where 0% means no effect; nearly all actives have a fitted effect of over 65% in size. The method, boiled down: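 Zika virus (2 FFU/cell) infection of human iPSC-derived NPCs, 6 h, following 1 h compound preincubation. Read-out: Caspase-Glo 3/7 luminescence.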
The nature of assay [4]: qHTS assay for measurement of the activity of small molecule inhibitors on Zika virus induced Caspase-3 activity in human astrocytoma cells (AID 1224859).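 Also: plate controls were ZIKV-infected untreated cells for no effect and uninfected cells for full effect.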 Summed up: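 Caspase activation in ZIKV-infected SNB-19 cells (2 FFU/cell, 6 h) measured by Caspase-Glo 3/7 luminescence after 30 min RT; compound pre-incubated 1 h; normalised to uninfected and infected controls.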
A short description of assay [5]: qHTS Screen of the MIPE 4.0 Collection Against Ewings Sarcoma (RDES) (AID 1259252). Also: nearly all actives have a fitted effect of over 35% in size. Also: potency is read from the fitted curve at half-maximal effect. The method, boiled down: (§1)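 Dose series incubated 48 h with cells in RPMI plus 5% FBS, glutamine and penicillin/streptomycin; cell viability then quantified via CellTiter-Glo.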
Assay [6] is described as follows: qHTS Screen of the MIPE 4.0 Collection Against Ewings Sarcoma (TC71) (AID 1259253). Also: nearly all actives have a fitted effect of over 40% in size. Also: potency is read from the fitted curve at half-maximal effect. The method, boiled down: as §1
Assay [7] is described as follows: qHTS Screen of the MIPE 4.0 Collection Against Ewings Sarcoma (EW8) (AID 1259255). Also: nearly all actives have a fitted effect of over 35% in size. Also: potency is read from the fitted curve at half-maximal effect.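 As to viability: 100% = DMSO-treated cells and 0% = medium-only wells without cells.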 The method, boiled down:
as §1

The nature of assay [8]: qHTS Screen of the MIPE 4.0 Collection Against Ewings Sarcoma (TC32) (AID 1259256). Also: nearly all actives have a fitted effect of over 45% in size. Also: potency is read from the fitted curve at half-maximal effect. Summed up:
as §1

A short description of assay [9]: qHTS assay to identify small molecule inhibitors of chordoma cells - UCH-1 (AID 1259355). Also: % is scaled to controls: 0 for no effect and ±100 for the full control effect; nearly all actives have a fitted effect of over 55% in size. The method, boiled down:
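Cells (800/well) were seeded and left overnight at 37 C, 5% CO2, then treated with drugs at 15 concentrations plus a combination mix of auranofin, camptothecin, doxorubicin, rubitecan and topotecan. Viability after 48hr was read by CellTiter-Glo luminescence.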

A short description of assay [10]: Identifying Small Molecule Inhibitors of Pancreatic Cancer Stem Cells (SN12C, Adherent) (AID 1259358).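 Also: cell survival measured after 48 h of compound exposure.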 Also: potency is read from the fitted curve at half-maximal effect. Summed up:
(§2)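 Endpoint: ATP-based luminescence, 48 h drug exposure. Bortezomib at 9.2 uM final as full-kill control; DMSO vehicle as negative control; activity normalized between vehicle and cell-free wells.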

Assay [11] in a line: Identifying Small Molecule Inhibitors of Pancreatic Cancer Stem Cells (SN12C, Spheroid) (AID 1259360).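 Also: 100% = DMSO-treated cells and 0% = wells without cells.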 The following applies: Potency: SN12C spheroid viability. The method, boiled down: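 Pre-formed 14-day tumor spheroids or adherent cells dosed and incubated 48 h, 37C, 5% CO2. Viability assessed by CellTiter-Glo.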
Assay [12] in a line: P-glycoprotein substrates identified in KB-8-5-11 adenocarcinoma cell line, qHTS therapeutic library screen (AID 1346987). Also: nearly all actives have a fitted effect of over 65% in size. Also: potency is read from the fitted curve at half-maximal effect. As to activity change, negative = cytotoxicity: % is scaled to controls: 0 for no effect and ±100 for the full control effect. Summed up: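 KB-8-5-11: colchicine-selected sub-line of KB-3-1 over-expressing P-gp; assay medium lacked colchicine. 72 h drug exposure at 37 degree C, CellTiter-Glo.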
The nature of assay [13]: Cell Proliferation Assay Versus the ED40515 IL2 Independent ATL cell lines (AID 1053194; calls by dose curve). The following applies: ED40515 IL2-independent ATL cells. Summed up: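 Log-phase ED40515 cells grown without IL-2, 1000 cells/well in phenol red-free RPMI with 5% FBS, exposed to drugs 48 h at 37C. Viability read as CellTiter-Glo luminescence after 15 min at RT; DMSO and 9.2 uM bortezomib as controls.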

Assay [14] in a line: Cell Proliferation Assay Versus the ED40515 IL2 Dependent ATL cell lines (AID 1053195; calls by dose curve). The following applies: ED40515 IL2-dependent ATL cells. The method, boiled down:
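IL2-dependent ED40515 ATL cells grown with IL2, 1000 cells/well in phenol red-free RPMI + 5% FBS, exposed 48 hours at 37C. Viability by CellTiter-Glo luminescence after 15 min at RT; 9.2 uM bortezomib as control.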

Assay [15] can be described thus: Identifying Small Molecule Inhibitors of Pancreatic Cancer Stem Cells (A278, Adherent) (AID 1259361).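 Also: viability read after 48 h compound exposure; nearly all actives have a fitted effect of over 35% in size.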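 As to viability (% of control): 100% = DMSO-treated cells and 0% = cell-free media-only wells.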 The method, boiled down:
as §2

The nature of assay [16]: Identifying Small Molecule Inhibitors of Pancreatic Cancer Stem Cells (Panc1, Adherent) (AID 1259362).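 Also: compound exposure lasted 48 h before the viability read; plate controls were DMSO-treated cells for no effect and cell-free media wells for full effect.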 The following applies: Potency: viability. Summed up:
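Luminescent ATP readout (CellTiter-Glo) quantifies surviving cells after a 48 h drug incubation. Normalization uses DMSO wells as no inhibition and media-only wells as full inhibition; bortezomib served as positive control.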

Assay [17] in a line: P-glycoprotein substrates identified in KB-3-1 adenocarcinoma cell line, qHTS therapeutic library screen (AID 1346986). Also: % is scaled to controls: 0 for no effect and ±100 for the full control effect; nearly all actives have a fitted effect of over 60% in size. Summed up: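 Compounds were tested in dose-response against KB-3-1 and KB-8-5-11 cells at 37 degree C for 72 h, and viability was measured by luminescence. AC50 values came from curve fitting with class-based activity calls.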
The nature of assay [18]: qHTS assay to identify small molecule inhibitors of chordoma cells - UCH-2 (AID 1259356). Also: % is scaled to controls: 0 for no effect and ±100 for the full control effect.
Assay [19] is described as follows: Identifying Small Molecule Inhibitors of Pancreatic Cancer Stem Cells (Panc1, Spheroid) (AID 1259359).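 Also: compound exposure lasted 48 h before reading.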 The method, boiled down: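 After a 4 h attachment period, compounds were pinned into wells and cultures held 48 h under standard incubator conditions. Viability was then measured as CellTiter-Glo luminescence following 10 min at room temperature.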
Assay [20] can be described thus: Natriuretic polypeptide receptor (hNpr1) antagonism - Pilot counterscreen GloSensor control cell line (AID 1347045; calls by dose curve; also: % is scaled to controls: 0 for no effect and ±100 for the full control effect). Summed up:
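HEK293 cells carrying the GloSensor cGMP sensor (GIP/pGS-40F) were loaded with 2% GloSensor reagent for 2 h, exposed to compounds for 30 min, and then stimulated with 50 uM sodium nitroprusside for 20 min at room temperature.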
For orientation: The purpose of a counterscreen is to sort out artefacts and off-target activity.

Molecules are shown by their SMILES. Where “and” joins values, the source holds several entries; their conditions need not be identical. Identical values can stand only once. Records with an inconclusive call do not appear. Calls of active or inactive are those of the source. Unless noted, calls follow the shape of the dose curve; as a rule, active = well fitted curve in the direction sought with a large enough effect; inconclusive = small, poorly fitted or top-dose-only effect, or another doubt; inactive = no such curve, though single readings can be large; an effect the other way counts as inactive or inconclusive.

As to `CC(c1cc2ccccc2s1)N(O)C(N)=O` (stereo not drawn), the cell viability, % of control (lower = more cytotoxic) in assay [1] is 150%. Besides, in assay [2], the viability (% of control) was found to be 110%. The Potency result in assay [3], in assay [4], in assay [5], in [6], in assay [7] and in assay [8] was “inactive” each time. Further, the Potency entry in assay [9], in [10], in [11] and in [12] was “inactive” each time.
On to `CCN(CCCO)CCCOc1ccc2c(Nc3cc(CC(=O)Nc4cccc(F)c4)[nH]n3)ncnc2c1`, for which, in assay [13], the Potency was 26.4 µM (active). For the same compound, the Potency entry in assay [10] and in assay [11] was “inactive” each time.
Take `CN([C@@H](Cc1ccc(OS(=O)(=O)c2cccc3cnccc23)cc1)C(=O)N1CCN(c2ccccc2)CC1)S(=O)(=O)c1cccc2cnccc12`: the Potency in assay [14] is 6.62 µM (active). For the same compound, the Potency entry in assay [10], in assay [11] and in assay [16] was “inactive” throughout. Also, in assay [15], the IC50 (viability decrease) result was “inactive”. Besides, the results for the activity change, negative = cytotoxicity in assay [17] and in assay [12] were -0.309% [at 5.11 µM] (inactive) and -4.44% [at 5.11 µM] (inactive), respectively.
`COc1ccc(-c2ccc3c(N4CCOC[C@H]4C)nc(N4CCOC[C@H]4C)nc3n2)cc1CO`: the Potency is 0.0935 µM (active) in assay [14]; 0.0332 µM (active) in [6]; 0.0264 µM (active) in assay [7]; 26.4 nM (active) in assay [8]; 14.8 nM (active) in assay [10]; 13.2 nM (active) in assay [12]. In addition, the viability (% of control) in [2] is 22%. The Potency entry in assay [3] was “inactive”.
On to `CCC(C)(C)C(=O)O[C@H]1C[C@@H](C)C=C2C=C[C@H](C)[C@H](CC[C@@H]3C[C@@H](O)CC(=O)O3)[C@H]21`, for which the cell viability, % of control (lower = more cytotoxic) in assay [1] was 26.7%. Besides, the viability (% of control) in [2] came out at 59.6%. Also, the Potency entry in [3], in assay [4], in assay [9], in [19] and in assay [11] was “inactive” in each case. Moreover, the Potency is 23.5 µM (active) in assay [5]; 11.8 µM (active) in [6]; 18.7 µM (active) in assay [7]; 3720 nM (active) in [8]; 16600 nM (active) in assay [12]. Moreover, the result in assay [18] was inactive. In addition, in assay [15], the IC50 (viability decrease) was 3.17 µM (active).
For `CNC(=O)c1ccccc1Sc1ccc2c(/C=C/c3ccccn3)n[nH]c2c1`, the Potency in [13] was 16.6 µM (active); in [12] it was 18.4 µM (active) and 7.31 µM (active).
Turning to `CCC(C)N(C)C(=O)c1cc2ccccc2c(-c2ccccc2Cl)n1` (stereo not drawn), the Potency in assay [14] is 11.8 µM (active). In addition, the cell viability, % of control (lower = more cytotoxic) in assay [1] is 95%. In addition, the viability (% of control) in [2] was 94.3%. Besides, the Potency result in assay [3], in assay [7], in [10], in [11] and in assay [16] was “inactive” each time. The IC50 (viability decrease) entry in assay [15] is “inactive”. In assay [20], the compound was classed as inactive.
As for `NC(=O)c1ccc(I)c([N+](=O)[O-])c1`, in assay [14], the Potency was 37.2 µM (active). The cell viability, % of control (lower = more cytotoxic) in assay [1] amounted to 44.8%. Besides, the viability (% of control) in assay [2] was found to be 40.1%. The Potency result in [3], in [4], in assay [5], in assay [6], in [7] and in assay [8] was “inactive” throughout. Further, the Potency result in assay [10], in assay [11] and in assay [12] was “inactive” each time. Moreover, in assay [15], the IC50 (viability decrease) entry is “inactive”.
For `Cc1ccc2c(c1)C(=O)[C@@]1(O)CCN(c3ccccc3)C1=N2`, the Potency in [13] was 13.2 µM (active). Also, the Potency result in [10] and in [11] was “inactive” each time. The IC50 (viability decrease) result in assay [15] was “inactive”.

For the origin of these results see PubChem BioAssay (NCATS).
